Only a selection was taken, and hits are over-represented in it overall.
HT1080-NT tox: kills 2HG-producing HT-1080-NT fibrosarcoma cells; HT-1080-NT fibrosarcoma viability, CellTiter-Glo ATP luminescence, 48 h; Potency, µM (doses to about 46.1 µM), for inactives: at the top dose activity, negative = less viability, actives largely listed as cytotoxic; hit rate 1.6% among 360,000;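 further: NT is the 2HG producing partner of a matched IDH1 knockdown line; potency means the concentration at half of the fitted maximal effect; 0% = DMSO-treated cells and -100% = media-only wells without cells; nearly all actives have a fitted effect of over 55% in size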
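Compounds were tested in concentration-response format on HT-1080-NT cells for 48 hours at 37 degrees C. Cell viability came from CellTiter-Glo luminescence; curves were classified by r2, response magnitude and activity.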
IL1B secr inh: inhibitors of inflammasome signaling (IL-1 beta secretion); THP-1 LPS/ATP IL-1B secretion, AlphaLISA, 16 h; hits give low values; activity change, % at 57.5 µM; hit rate 4.7% among 360,000; AID 743279; in the data active means activity change below about -50%; inconclusive means mostly about -30% to -49%
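Secreted IL-1B measured by AlphaLISA bead assay after 16 h compound exposure of THP-1 cells; compounds (final up to 57.5 uM) added 1 h before LPS (250 ng/mL) and ATP (1.25 mM) stimulation; lower signal means less secretion.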
DT40 TDP1 no CPT: qHTS for Inhibitors of human tyrosyl-DNA phosphodiesterase 1 (TDP1): qHTS in cells in absence of CPT. DT40 Tdp1-/- hTDP1 cells, no CPT, ATP luminescence, 48 h. Potency, µM (series often up to 46.2 µM), without a hit: at the top dose activity change, negative = growth inhibition, usual class: inhibitors. hit rate 15% among 420,000. AID 686978, 2013; further: potency means the concentration at half of the fitted maximal effect; nearly all actives have a fitted effect of over 55% in size
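Growth kinetics read by CellTiter-Glo luminescence after ≥48 hr at 37 °C. Cells: DT40 Tdp1-/- stably carrying human TDP1, 400 per well, compound exposure in the absence of CPT (DMSO vehicle).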
HT1080 IDH1KD tx: toxicity to HT-1080 IDH1 knockdown cells (counter line) | HT-1080 IDH1 knockdown viability, ATP luminescence, 48 h | Potency, µM (top dose mostly 46.1 µM), inactives show at the highest dose activity, negative = toxicity, usual class: cytotoxic | hit rate 2% among 360,000 | AID 686971;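 further: potency means the concentration at half of the fitted maximal effect; 0% = DMSO wells and -100% = cell-free medium wells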
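HT-1080-IDH1KD cells (IDH1 knocked down), 750/well in RPMI with 5% FBS, treated with compound 48 h at 37 degrees C. Viability by CellTiter-Glo luminescence, normalised to DMSO and no-cell wells; concentration-response curves classed.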
DT40 TDP1 CPT: growth inhibition of DT40 Tdp1-/-;hTDP1 cells with camptothecin (screen for TDP1 inhibitors). Potency, µM (top dose mostly 46.2 µM), inactives show at the highest dose activity change, negative = growth inhibition, usual class: inhibitors. chicken DT40 Tdp1-/-;hTDP1 cells + 20 nM CPT, ATP luminescence, 48 h. hit rate 12% among 420,000. AID 686979; further: potency means the concentration at half of the fitted maximal effect; nearly all actives have a fitted effect of over 55% in size
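Chicken DT40 Tdp1-/- cells stably complemented with human TDP1 were seeded at 400 cells/well in medium containing 20 nM camptothecin, exposed to pin-transferred compounds, and grown at 37 °C for at least 48 hr. Viability was read as ATP luminescence.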
12-LOX inh: ALOX12 (human) lipoxygenase inhibition; P18054; purified 12hLO, xylenol orange hydroperoxide absorbance; Potency, µM (titrated, usually from 108 µM), without a hit: at the highest dose activity change, negative = inhibition, usual class: inhibitors; hit rate 1.1% among 580,000; AID 1671190; further: potency means the concentration at half of the fitted maximal effect
Target sequence (P18054 whole entry, looked up): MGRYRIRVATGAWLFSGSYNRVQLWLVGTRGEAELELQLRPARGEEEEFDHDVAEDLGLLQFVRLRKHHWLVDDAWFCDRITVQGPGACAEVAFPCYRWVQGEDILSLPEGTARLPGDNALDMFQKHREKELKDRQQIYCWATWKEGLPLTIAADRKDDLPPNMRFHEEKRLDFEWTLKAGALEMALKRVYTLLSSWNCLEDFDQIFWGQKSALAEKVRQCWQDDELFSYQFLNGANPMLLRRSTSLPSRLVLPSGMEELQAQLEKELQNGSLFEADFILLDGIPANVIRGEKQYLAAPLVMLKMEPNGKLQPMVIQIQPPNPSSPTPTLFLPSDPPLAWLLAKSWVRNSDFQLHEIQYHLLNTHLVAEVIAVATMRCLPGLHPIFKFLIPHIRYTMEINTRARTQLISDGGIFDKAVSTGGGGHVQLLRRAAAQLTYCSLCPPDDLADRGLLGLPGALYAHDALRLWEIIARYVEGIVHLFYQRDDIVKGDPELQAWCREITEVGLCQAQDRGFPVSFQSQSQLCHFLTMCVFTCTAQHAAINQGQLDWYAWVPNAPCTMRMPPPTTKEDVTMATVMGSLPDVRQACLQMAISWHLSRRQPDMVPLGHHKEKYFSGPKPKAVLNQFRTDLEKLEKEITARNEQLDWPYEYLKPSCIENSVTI
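Hydroperoxide product was detected by ferrous iron/xylenol orange as the 573 to 405 nm absorbance ratio. Arachidonic acid at 40 uM (final) was turned over for 30 min at room temperature by 150 nM human 12hLO, pH 7.0 Hepes buffer, after 15 min compound preincubation.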
The depositor's hits bear a star; i = inactive; ? = inconclusive; · = not tested or not shown; [ ] = remark or other dose. Unless noted, the call rests on the fitted dose curve; in most records, active means well fitted curve in the direction sought with a large enough effect; inconclusive means small, poorly fitted or top-dose-only effect, or another doubt; inactive means no such curve, though single readings can be large; an effect the other way counts as inactive or inconclusive. Unless noted, on the % scale 0 is the no-effect control and ±100 the full control effect.

SMILES	HT1080-NT tox	IL1B secr inh	DT40 TDP1 no CPT	HT1080 IDH1KD tx	DT40 TDP1 CPT	12-LOX inh
COCCCNC(=O)C[C@H]1C[C@H](C(=O)N2CCOCC2)[C@@]2(CCC3CCCC3)c3[nH]c4ccc(Cl)cc4c3CCN2C1=O	6%	-2	?	10%	21µM*	?
COCCCNCc1ccccc1C	·	·	·	·	·	8%
Cc1cc(Cl)ccc1NC(=O)CN1CCC(C(O)(c2ccccc2)c2ccccc2)CC1	?	-61*	?	?	?	22%
COc1ccccc1C1C(C(N)=O)=C(C)Nc2nc(-c3ccc(Cl)cc3)nn21 (centres undefined)	-3%	-25	10%	-3%	3%	22%[57.4 µM]
COc1cccc(CNCCSc2nnnn2C)c1OCc1ccc(Cl)cc1Cl	·	·	23µM*	·	16µM*	?
O=C(NCc1nnc2ccc(-c3ccc(Cl)cc3)nn12)C1(c2ccccc2)CC1	·	·	·	·	·	20%
CC(C)CNC(=O)CCCc1nnc2c(=O)n(-c3ccc(Cl)cc3)ccn12	·	·	·	·	·	3%
Cc1cc(=O)n2[nH]c(CN(C(=O)c3ccccc3C)c3ccc(Cl)cc3)nc2n1	·	·	·	·	·	-27%
N#C/C(=C/c1ccc(Sc2nc3ccccc3[nH]2)o1)c1ccccc1F	?	-96*	16µM*	?	21µM*	11%
COc1ccc(S(=O)(=O)N2CCCCC2)cc1NC(=O)Cn1cnc2ccccc2c1=O	-9%	-7	7%	-9%	-7%	-1%
CC(=O)Nc1ccc(S(=O)(=O)N2CCN=C2SCc2ccc([N+](=O)[O-])cc2)cc1	?	-28	7.3µM*	?	12µM*	i
O=c1oc2ccccc2nc1/C=C(\O)c1ccccc1	-6%	39	?	-5%	?	242%
CC(=O)c1ccc(NC(=O)Cn2c(-n3nc(C)cc3C)nc(C)cc2=O)cc1	·	·	18µM*	·	?	0%
CCOC(=O)c1c(NC(=O)/C=C/c2ccc(OCC)cc2)sc2c1CCCC2	·	·	·	·	·	-25%
O=C1CCC(C(=O)NCCN2C(=O)S/C(=C\c3cccnc3)C2=O)=NN1	-14%	-3	-16%	-9%	?	-18%
COc1cc(NS(=O)(=O)c2ccc(NC(=S)NC(=O)c3cccs3)cc2)nc(OC)n1	9%	25	0%	14%	-9%	32µM*
O=C(COc1ccccc1Cl)Nc1ccc(-n2cnnn2)cc1	·	·	·	·	·	12%
Cc1ccc(C(=O)c2cn(Cc3cccc(F)c3)c3nc(C)ccc3c2=O)cc1	·	·	21µM*	·	?	?
O=C(Nc1nc2cc3c(cc2s1)OCO3)C1CC1	-2%	3	3.7µM*	4%	4.1µM*	-6%
CCc1ccc(NC(=O)CSC2=Nc3ccccc3C3=NC(CCC(=O)NCc4ccccc4OC)C(=O)N23)cc1 (centres undefined)	·	·	-6%	·	-1%	?
CCN1CCN(C(=O)CN(c2cccc(C)c2C)S(C)(=O)=O)CC1	·	·	·	·	·	18%
CC(=O)N1c2ccc(S(=O)(=O)N3CCCC(C(=O)Nc4ccc(F)cc4)C3)cc2CC1C (centres undefined)	-4%	-5	23µM*	-15%	?	13%
C[C@H](CO)N1C[C@H](C)[C@H](CN(C)C(=O)Nc2ccc(C(F)(F)F)cc2)Oc2ncc(Br)cc2C1=O	-10%	-7	?	-4%	?	1%
O=C(CNc1ccccc1)c1ccc([N+](=O)[O-])cc1	2%	3	16µM*	2%	15µM*	?
O=C(Cn1ncc2c1-c1ccccc1OC2)N1CCN(Cc2ccccc2)CC1	-4%	-6	?	-3%	?	5%
SMILES	HT1080-NT tox	IL1B secr inh	DT40 TDP1 no CPT	HT1080 IDH1KD tx	DT40 TDP1 CPT	12-LOX inh
O=C(Oc1cccc2cccnc12)c1ccco1	-21%	34	21µM*	-15%	?	493%
Cc1ccc(Cl)cc1N1CCN(C(=O)c2cc3ccc4cccnc4c3[nH]2)CC1	·	·	?	·	?	-9%
COc1ccc(Br)cc1CNC(=O)CCCn1c(=O)c2cccn2c2cccnc21	·	·	18µM*	·	?	?
O=C(NCCc1ccc(F)cc1)c1cccc2c1C(=O)c1ccc(N3CCC(Cc4ccccc4)CC3)cc1S2(=O)=O	3%	9	?	-1%	?	·
COc1ccc(OC)c(NC(=O)CCc2nnc3ccc(N4CCC(C)CC4)nn23)c1	0%	-50*	?	0%	-30%	-5%
Cc1ccc(SCCC(=O)Nc2ccc(OCc3ccccc3)cc2)cc1	-4%	-15	-22%	-4%	-19%	4%
COC(=O)[C@]12CCCCC=C1N(Cc1ccccc1)C(=O)[C@H](CC(=O)NCC13CC4CC(CC(C4)C1)C3)C2	?	-24	?	?	18µM*	?
CC(Sc1nnc(-c2ccccc2)c(-c2ccccc2)n1)C(=O)N1CCc2ccccc21 (centres undefined)	-11%	-7	16µM*	-17%	?	-17%
CCN(CC)S(=O)(=O)c1ccc2oc(C(=O)N3CCc4ccccc4C3)c(C)c2c1	6%	-27	2.1µM*	8%	?	·
CC(=O)Nc1cccc(NC(=O)C2(c3cccs3)CCOCC2)c1	·	·	-7%	·	-1%	-14%
NC(=O)[C@@H]1CC2(CC(c3cccc(NC(=O)COc4ccc(Cl)cc4)c3)=NO2)CN1C(=O)COc1ccc(Cl)cc1 (some centres undefined)	?	-55*	12µM*	?	?	-29%
COc1ccccc1CCNC(=O)c1cc(C2CC2)nc2c1cnn2C(C)C	4%	-11	23µM*	1%	?	?
COc1ccc(-c2c(C)oc3c(C)c(OCCN4CCC(C(N)=O)CC4)ccc3c2=O)cc1	·	·	·	·	·	-39%
O=C(CNC(=O)c1ccco1)N/N=C/c1cc(Br)ccc1O	?	124	5.8µM*	26µM*	2.9µM*	?
C/C(=N\NC(=O)c1nn(C)c(C)c1Br)c1cccc(NC(=O)c2ccc(F)cc2)c1	1%	0	16µM*	9%	?	13%
O=C(Nc1ccc2c(c1)OCO2)N1CCN(c2cccc(C(F)(F)F)c2)CC1	-4%	-25	21µM*	-1%	9.2µM*	-14%
CCC(C(=O)N1CCN(c2ccc(F)cc2)CC1)n1cnc2ccccc2c1=O (centres undefined)	·	·	·	·	·	-24%

Screens (PubChem BioAssay)
